Screening data deposited in PubChem BioAssay by National Center for Advancing Translational Sciences (NCATS).
Compounds with a hit are over-represented: about 17% of the library has one in this group of screens.
S2 tox – reduces viability in counter-screen for ATXN expression inhibitors. Potency, µM (series often up to 56.7 µM), usual class: cytotoxic. S2 cells (HEK-293 line with an ATXN2-luciferase reporter) viability, CellTiter-Fluor protease fluorescence, 24 h. AID 651635. 0.49% of 400,000 active; also: nearly all actives have a fitted effect of over 40% in size
TGFb inhibitor – TGF-b pathway inhibition. Potency, µM (highest dose often 46.1 µM), hits mostly inhibitors. AID 588855. 1.2% of 410,000 active. HepG2 CAGA-GFP TGF-b/SMAD3 reporter, GFP fluorescence, 18 h; TGF-beta stimulated, 500 pg/mL final; also: nearly all actives have a fitted effect of over 65% in size
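TGF-beta reporter screen: HEPG2 CAGA-GFP, 1% FBS, 500 pg/mL TGF-beta final, 18 h; per-cell GFP summed per well; curves fitted and categorized by class.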
DT40 TDP1 no CPT – qHTS for Inhibitors of human tyrosyl-DNA phosphodiesterase 1 (TDP1): qHTS in cells in absence of CPT; DT40 Tdp1-/- hTDP1 cells, no CPT, ATP luminescence, 48 h; Potency, µM (doses to about 46.2 µM), usual class: inhibitors; 15% of 420,000 active; also: nearly all actives have a fitted effect of over 55% in size
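DT40 Tdp1-/-;hTDP1 cells, no CPT (DMSO vehicle only), 400 cells/well; compounds pin-transferred; ≥48 hr, 37 °C; CellTiter-Glo 30 min RT dark, luminescence read.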
HepG2 tox – HepG2 cytotoxicity, counter-screen for TGF-b inhibitors; HepG2 CAGA-GFP viability, ATP luminescence, 18 h; Potency, µM (titrated, usually from 46.1 µM), most hits filed as cytotoxic; 0.76% of 410,000 active; AID 588856
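CellTiter-Glo luminescence gave cytotoxicity after 18 hours at 37 degrees C. The cells were HepG2 CAGA-GFP in 1% FBS DMEM, stimulated with 500 pg/mL TGF-beta after compound addition. %Activity was normalised to no-cell wells (complete cell-killing) and DMSO (no toxicity), and curves were fitted and classified.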
TDP1 cell CPT – growth inhibition of DT40 Tdp1-/-;hTDP1 cells with camptothecin (screen for TDP1 inhibitors); 12% of 420,000 active; chicken DT40 Tdp1-/-;hTDP1 cells + 20 nM CPT, ATP luminescence, 48 h; Potency, µM (top dose mostly 46.2 µM), actives largely listed as inhibitors; also: nearly all actives have a fitted effect of over 55% in size
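Cell growth measured by CellTiter-Glo luminescence after a minimum 48 h, 37 C compound exposure with 20 nM CPT in Tdp1-knockout DT40 cells stably expressing hTDP1, seeded 400/well; qHTS titration format.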
ATXN2 expr inh – ATXN2 expression inhibition | HEK-293 ATXN2-luciferase reporter, luminescence, 24 h | Potency, µM (titrated, usually from 57 µM), actives largely listed as inhibitors | 0.72% of 360,000 active | AID 1745845; also: nearly all actives have a fitted effect of over 55% in size
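qHTS (up to 57 uM final) was run with 24 h compound exposure of reporter cells at 37 °C. Each well was multiplexed: SteadyGlo luminescence measured ATXN2-luciferase expression after a fluorogenic Gly-Phe-AFC viability readout (25 uM final).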
A number is an active result; – = inactive; ? = inconclusive; · = no result shown. Calls follow the shape of the dose curve; as a rule, active = well fitted curve in the direction sought with a large enough effect; inconclusive = small, poorly fitted or top-dose-only effect, or another doubt; inactive = no such curve, though single readings can be large; an effect the other way counts as inactive or inconclusive.

SMILES | S2 tox | TGFb inhibitor | DT40 TDP1 no CPT | HepG2 tox | TDP1 cell CPT | ATXN2 expr inh
CC1=Nn2c(nc(-c3ccccc3)c2-c2ccccc2)N(CC(N)=O)C(=O)C1 | ? | – | – | – | – | –
CCn1c2ccc(OC)cc2c2nc3ccccc3nc21 | – | – | 12µM | – | ? | –
NCCC1CN(C(=O)OCc2ccccc2)c2ccccc21 (stereo not given) | – | – | 5.17µM | – | 5.8µM | –
NC(c1csc(Nc2ccc(C(=O)c3ccccc3)cc2)n1)c1ccccc1Cl (stereo not given) | – | ? | ? | – | 20.6µM | ?
CN(c1ccc(F)cc1)S(=O)(=O)N1CCCC(C(=O)NCCc2ccccc2)C1 (stereo not given) | · | ? | ? | – | 21µM | ·
COc1ccc(C(=O)Oc2c(Sc3ccc(C)cc3)c(C)nn2C(C)(C)C)cc1OC | – | ? | 21µM | – | ? | –
O=C(CCl)N(c1ccccc1)c1c[nH]c2ccccc12 | 25µM | 8.9µM | 2.9µM | – | 2.3µM | ?
COC(=O)c1cc(NC(=O)CN(c2ccc(OC)cc2)S(=O)(=O)c2ccc(F)cc2)ccc1Cl | – | – | 18µM | – | 18µM | –
COc1ccc(/C=C/C(=O)NC(=S)Nc2ccc(C(=O)O)cc2)cc1 | ? | – | – | – | – | –
CCc1ccc(CNC(=O)C2CCCN(S(=O)(=O)N(CC)c3ccccc3)C2)cc1 (stereo not given) | – | – | ? | – | ? | –
COc1ccc(-n2c(=O)c(-c3ccccc3)nc3cnc(N4CCNCC4)nc32)cc1 | · | · | – | · | – | ·
O=C(CCn1c2c(c3ccccc31)CCCC2)NNC(=O)c1ccccc1[N+](=O)[O-] | – | – | 7.31µM | – | ? | –
NC(Cc1ccc(Cl)cc1)c1csc(Nc2ccc(S(N)(=O)=O)cc2)n1 (stereo not given) | ? | – | 9.2µM | – | 15µM | ?
CC(C)n1c(-c2ccc(N(C)C)cc2)nc2ccccc21 | ? | ? | 11.2µM | – | 29.1µM | –
C=CCc1cc(C=Nc2ccc(N3CCOCC3)cc2)cc(OCC)c1O | ? | – | 16µM | – | – | –
COc1ccc(C(=O)C[n+]2ccc(-c3nnc4n3CCCCC4)cc2)cc1 | – | – | – | – | – | –
CCc1cccc(NC(=O)CCN2C(=O)c3ccccc3Sc3ncccc32)c1 | · | – | ? | – | ? | ·
Cc1cc(O)c2c(c1)O[C@@]1(C)CC[C@H]3C(C)(C)CCCC34CO[C@@H]2[C@H]41 (stereo not given in full) | · | · | 17µM | · | ? | ·
CCOC(=O)c1sc(=S)sc1SCc1cccc(C(F)(F)F)c1 | – | ? | – | – | – | –
CC(C)(C)C1CCSC2=NCCC[C@]2(c2ccccc2)C1 (stereo not given in full) | – | · | 18.4µM | · | ? | –
COC(=O)N1CCC[C@@]2(CCN(C(=O)Nc3ccccc3)C2)C1 | · | · | – | · | – | ·
CON(c1nc(Cl)nc(N(C)C)n1)S(=O)(=O)c1ccc(C)cc1 | – | – | 16µM | – | – | ?
Nc1cc(N)nc(SCC(=O)NC2CCCCCCC2)n1 | ? | – | – | – | – | –
Cc1cc(C(=O)N2CCN(c3cccc(Cl)c3)CC2)c2c(C)nn(-c3ccccc3Cl)c2n1 | ? | ? | 29.1µM | – | ? | ?
C#CC[N+](CC)(CC)CC#Cc1ccccc1 | – | – | 18µM | – | ? | –
SMILES | S2 tox | TGFb inhibitor | DT40 TDP1 no CPT | HepG2 tox | TDP1 cell CPT | ATXN2 expr inh
Cc1cc(NC(=O)CSc2nc3c(sc4ccccc43)c(=O)n2CCc2ccccc2)n[nH]1 | – | – | ? | – | ? | –
CC(=O)C(Cc1ccc(Cl)nc1)(Cc1ccc(Cl)nc1)C(C)=O | – | – | – | – | – | –
CCc1ccc2oc(C(=O)NCC(c3ccc(Cl)cc3)N3CCOCC3)c(C)c2c1 (stereo not given) | ? | – | 8.2µM | – | 8.2µM | –
Cc1ccc(OCC(=O)NNC(=S)NC(=O)C2CCCCC2)c(C)c1 | – | – | 21µM | – | ? | –
Clc1c(Cl)c(Cl)c2n[nH]nc2c1Cl | – | ? | ? | – | – | ?
Cc1cccc2sc(NNC(=O)C3=COCCO3)nc12 | – | – | ? | – | 13µM | –
CC[C@@H](C)[C@@H]1CN([C@@H](C)CN2CCC[C@H]2CN2C(N)=NC[C@@H]2Cc2ccccc2)C(=N)N1CCCC1CCCC1 | – | – | ? | – | ? | –
